Test systems include NCI-H23 lung; NCI-H226 lung; NCI-H322M lung; HOP-62 NSCLC; NCI-H460 lung; NCI-H522 lung; A549/ATCC NSCLC; 786-0 renal; COLO 205 colon; DU-145 prostate; K-562 leukemia; MALME-3M melanoma; MDA-MB-231 breast; RXF 393 renal; SF-268 CNS; SF-295 CNS; SF-539 CNS; UACC-257 melanoma; M14 melanoma; HOP-92 NSCLC.
Common to all, as to test: NCI-60 one-dose screen, 48 h (100 = growth as untreated, 0 = no growth, -100 = all killed)
Conditions in all cases: 10 µM unless noted

The panel holds about 83,000 compounds, 20% with a hit somewhere; the sample as a whole holds those more often.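 Note: values are percent growth. 100 is the growth of untreated cells, values between 100 and 0 indicate rising inhibition; between -100 and 0 indicates cell death.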 Values without a mark were called inactive. Active and inactive are the calls of the source. Rule for the calls: active = growth percent below 10; inactive = the rest.

On to `Cc1ccc(NC2=CC(=O)C(=O)c3ccccc32)cc1`, for which the growth in the experiment on NCI-H23 lung is -31.2% (active); with NCI-H226 lung it was -67.9% (active); with NCI-H322M lung, -12.5% (active); with HOP-62 NSCLC it was -86.2% (active); in the experiment on NCI-H460 lung, 5.26% (active); with NCI-H522 lung it was 18.8%. Besides, the growth with A549/ATCC NSCLC is -36.5% (active); in the experiment on 786-0 renal, 34.8%; with COLO 205 colon, -68.5% (active); in the experiment with DU-145 prostate it was -65.1% (active); in the experiment on K-562 leukemia, 16.4%; in the experiment on MALME-3M melanoma, -76.5% (active). The growth in the experiment with MDA-MB-231 breast was 49%; in the experiment with RXF 393 renal, 44.1%; in the experiment with SF-268 CNS, 41%; in the experiment with SF-295 CNS, -22.9% (active); in the experiment on SF-539 CNS it was -20.4% (active); in the experiment on UACC-257 melanoma it was -46.2% (active). In addition, in the experiment on M14 melanoma, the growth is -63.5% (active).

Turning to `O=C1C=CC(=O)c2c(O)c(CO)c(CO)c(O)c21`, the growth is 89.2% with NCI-H23 lung; 110% in the experiment on NCI-H226 lung; 119% in the experiment with NCI-H322M lung; 109% in the experiment on HOP-62 NSCLC; 102% in the experiment with NCI-H460 lung; 56.6% in the experiment with NCI-H522 lung. Also, the growth is 99.5% in the experiment with A549/ATCC NSCLC; 93.7% with 786-0 renal; 12% with COLO 205 colon; 54.9% in the experiment with DU-145 prostate; 91.7% in the experiment with K-562 leukemia; 9.33% (active) in the experiment with MALME-3M melanoma. Also, the growth in the experiment with MDA-MB-231 breast was 89.6%; with RXF 393 renal, 98%; in the experiment with SF-268 CNS it was 111%; in the experiment with SF-295 CNS it was 95%; with SF-539 CNS it was 104%; in the experiment with UACC-257 melanoma, 94.4%. Moreover, the growth in the experiment on M14 melanoma was 14%.

As for `Nc1nc(N)c2cc(Sc3cccc(C(F)(F)F)c3)ccc2n1`, the growth in the experiment on NCI-H23 lung was 40.3%; in the experiment with NCI-H226 lung, 57.6%; with NCI-H322M lung, 37.1%; with HOP-62 NSCLC it was 61.3%; in the experiment on HOP-92 NSCLC, 28.5%; in the experiment with NCI-H522 lung, 35.4%. Further, the growth is 12.7% with A549/ATCC NSCLC; 19.2% in the experiment with 786-0 renal; -75.9% (active) in the experiment with COLO 205 colon; 28.6% in the experiment with DU-145 prostate; 8.39% (active) with K-562 leukemia; 31.5% in the experiment with MALME-3M melanoma. Besides, the growth with MDA-MB-231 breast is 45.3%; with RXF 393 renal it was 42.8%; in the experiment on SF-268 CNS, 29.5%; with SF-539 CNS it was 28.6%; in the experiment with UACC-257 melanoma it was 27.4%; in the experiment with M14 melanoma it was 13.6%.

In the case of `CCCCCCCCCCCC1N=C(N)N=C(N)N1c1cccc(Br)c1` (stereo not drawn), the growth in the experiment on NCI-H23 lung is 6.58% (active); in the experiment on NCI-H226 lung, 39.1%; in the experiment on NCI-H322M lung it was 54.4%; in the experiment on HOP-62 NSCLC, -8.64% (active); in the experiment on NCI-H460 lung it was -58.4% (active); with A549/ATCC NSCLC, 21.7%. Further, the growth was 4.98% (active) in the experiment with 786-0 renal; -77.3% (active) in the experiment with COLO 205 colon; 17.7% in the experiment with DU-145 prostate; -20.1% (active) in the experiment on K-562 leukemia; 76% in the experiment on MALME-3M melanoma; -48.1% (active) in the experiment on MDA-MB-231 breast. For the same molecule, the growth with RXF 393 renal was -32.1% (active); in the experiment with SF-268 CNS, 8.27% (active); with SF-295 CNS it was 18.9%; in the experiment on SF-539 CNS, 12%; in the experiment with UACC-257 melanoma, 61.3%; in the experiment with M14 melanoma, 11.4%.

With `CCCCCCCCCCCC[n+]1ccc2ccccc2c1`, the growth in the experiment with NCI-H23 lung was -33.4% (active); in the experiment with NCI-H226 lung, 4.19% (active); in the experiment on NCI-H322M lung, 17%; in the experiment on HOP-62 NSCLC, -33.2% (active); with NCI-H460 lung, -13.5% (active); in the experiment on NCI-H522 lung it was -39.2% (active). Also, the growth in the experiment with A549/ATCC NSCLC was 6.68% (active); in the experiment on 786-0 renal, -62.8% (active); with COLO 205 colon, -80.2% (active); in the experiment on DU-145 prostate, 8.38% (active); with K-562 leukemia, -18.4% (active); in the experiment on MDA-MB-231 breast, -18% (active). Further, the growth with RXF 393 renal is -6.08% (active); in the experiment on SF-268 CNS, -72.7% (active); in the experiment with SF-295 CNS it was -40.3% (active); with SF-539 CNS, -47.8% (active); in the experiment on UACC-257 melanoma it was -39.2% (active); with M14 melanoma, -84.2% (active).

`COC(=O)c1ccc(=O)c2nc3/c(=C/O)c(O)cc(=O)c3[nH]c12`: the growth is 15.1% in the experiment with NCI-H23 lung; 34.9% with NCI-H226 lung; 29.1% in the experiment on NCI-H322M lung; -9.51% (active) in the experiment on HOP-62 NSCLC; -1.12% (active) with HOP-92 NSCLC; 6.78% (active) with NCI-H522 lung. Further, the growth in the experiment on A549/ATCC NSCLC was 27.7%; in the experiment with 786-0 renal it was 11.8%; in the experiment with COLO 205 colon, 51%; with DU-145 prostate, 29.5%; with K-562 leukemia it was 7.14% (active); with MALME-3M melanoma, 1.52% (active). The growth in the experiment on MDA-MB-231 breast is 45.3%; in the experiment on SF-268 CNS it was 14.5%; in the experiment on SF-295 CNS, 6.32% (active); with SF-539 CNS it was 12.6%; in the experiment on UACC-257 melanoma, 5.98% (active); in the experiment with M14 melanoma, 26.8%.

Regarding `O=C1C=CC(O)=CC1=P(c1ccccc1)(c1ccccc1)c1ccccc1`, the growth is 94.6% in the experiment on NCI-H23 lung; 88.8% in the experiment with NCI-H226 lung; 83.3% with NCI-H322M lung; 99.7% in the experiment with HOP-62 NSCLC; 73.6% with NCI-H460 lung; 81.8% in the experiment with NCI-H522 lung. Further, the growth with 786-0 renal was 87.9%; in the experiment with COLO 205 colon, 105%; in the experiment on DU-145 prostate, 114%; in the experiment with K-562 leukemia, 88.8%; with MALME-3M melanoma it was 59.5%; in the experiment with MDA-MB-231 breast, 81.3%. In addition, the growth in the experiment with SF-268 CNS was 100%; in the experiment on SF-295 CNS, 107%; with SF-539 CNS, 86.9%; with M14 melanoma it was 100%.

Turning to `Cc1ccc(/C=C2\CNC/C(=C\c3ccc(C)cc3)C2=O)cc1`, the growth was 2.76% (active) in the experiment on NCI-H23 lung; -63.2% (active) in the experiment on NCI-H226 lung; 22.9% in the experiment with NCI-H322M lung; 4.5% (active) in the experiment on HOP-62 NSCLC; 11% in the experiment on HOP-92 NSCLC; -54% (active) in the experiment on NCI-H522 lung. Besides, the growth is -53.7% (active) with A549/ATCC NSCLC; -71.5% (active) in the experiment with 786-0 renal; -70.5% (active) in the experiment on COLO 205 colon; -87.5% (active) in the experiment on DU-145 prostate; -28.5% (active) in the experiment on K-562 leukemia; 29.4% in the experiment with MALME-3M melanoma. The growth in the experiment on MDA-MB-231 breast is -15.9% (active); in the experiment on RXF 393 renal, -57.4% (active); in the experiment with SF-268 CNS, -8.61% (active); in the experiment on SF-295 CNS it was -5.11% (active); with SF-539 CNS, -64.5% (active); in the experiment with UACC-257 melanoma, -21.1% (active).

`NC(=S)N/N=C\c1nccc2c(C(F)(F)F)cccc12`: the growth with NCI-H23 lung was 13.4%; in the experiment with NCI-H226 lung, -0.105% (active); in the experiment with NCI-H322M lung it was 4.15% (active); with HOP-62 NSCLC, -5.75% (active); with NCI-H460 lung, 0.121% (active); with NCI-H522 lung, -30.5% (active). The growth in the experiment on A549/ATCC NSCLC is 3.44% (active); in the experiment on 786-0 renal, -24.7% (active); in the experiment with COLO 205 colon, 17.8%; in the experiment with DU-145 prostate, 12%; in the experiment on K-562 leukemia it was 5.11% (active); in the experiment with MALME-3M melanoma, -10.4% (active). For the same molecule, the growth was 49.1% in the experiment with MDA-MB-231 breast; 16% in the experiment on RXF 393 renal; 5.75% (active) in the experiment on SF-268 CNS; 7.98% (active) with SF-295 CNS; 0.339% (active) with SF-539 CNS; -23.9% (active) with UACC-257 melanoma. Also, in the experiment with M14 melanoma, the growth is -26.7% (active).

Source of the values: PubChem BioAssay (NCI).
